CHX counter: counter-screen hit for Shiga toxin inhibitors, cycloheximide. AID 2314. max response, %. hit rate 12% among 300,000. cell reporter, cycloheximide protein synthesis inhibition counterscreen; in the data active = max response mostly above about 13%, no sharp cut-off; inactive = mostly below about 14%; note: read at 38.3 µM for the half of the compounds with a filed dose
Shiga toxin inh: inhibitors of Shiga toxin in Vero cells; Vero cells, Shiga toxin protein synthesis inhibition reporter; AID 2315; inhibition, % at 38.7 µM; hit rate 9.2% among 290,000; in the data active = inhibition mostly above about 28%, no sharp cut-off; inactive = mostly below about 43%
Giardia FBPA inh: Giardia lamblia aldolase inhibition. A8B2U2. purified Giardia FBPA. Potency, µM (titrated, usually from 59.6 µM), hits mostly inhibitors. hit rate 0.71% among 290,000. AID 2451; note: nearly all actives have a fitted effect of over 55% in size
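Giardia FBPA (40 nM reagent) was preincubated 10 min at RT with compound (up to 57.5 uM final), then substrate plus GAPDH/TPI/NAD/arsenate coupling system with diaphorase/resazurin was added; resorufin fluorescence (525/598 nm) was read after 20 min.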
NS1 function inh: blocks influenza NS1 protein function; hit rate 0.4% among 270,000; Potency, µM (top dose mostly 46.1 µM); calls by dose curve; note: actives are rising curves; nearly all actives have a fitted effect of over 50% in size
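In this qHTS, NS1 from influenza A is expressed in budding yeast, where it slows growth. Cells are switched from glucose to 2% galactose medium (pH 6.0, -URA), treated with compound, and growth recovery is read at OD600.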
LmPK inhibitor: blocks Leishmania mexicana pyruvate kinase activity; Potency, µM (series often up to 57.5 µM), actives largely listed as inhibitors; purified LmPK, Kinase-Glo ATP luminescence, 1 h; hit rate 0.37% among 290,000; Q27686; AID 1721
Target sequence (Q27686 whole entry, looked up): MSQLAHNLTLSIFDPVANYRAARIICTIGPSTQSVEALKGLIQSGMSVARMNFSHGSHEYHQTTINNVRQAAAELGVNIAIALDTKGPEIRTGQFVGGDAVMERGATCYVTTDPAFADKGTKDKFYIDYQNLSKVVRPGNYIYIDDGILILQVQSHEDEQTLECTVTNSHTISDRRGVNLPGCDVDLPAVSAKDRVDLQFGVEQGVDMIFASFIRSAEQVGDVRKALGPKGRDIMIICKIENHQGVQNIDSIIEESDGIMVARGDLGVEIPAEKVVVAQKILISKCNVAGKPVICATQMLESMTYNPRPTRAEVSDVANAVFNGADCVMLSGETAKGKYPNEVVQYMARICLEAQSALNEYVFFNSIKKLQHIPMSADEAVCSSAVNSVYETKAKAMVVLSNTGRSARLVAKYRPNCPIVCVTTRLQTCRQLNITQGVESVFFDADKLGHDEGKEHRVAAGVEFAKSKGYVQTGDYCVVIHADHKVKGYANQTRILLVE
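ATP generated from ADP (0.1 mM) and PEP (0.5 mM) by 0.1 nM LmPK over 1 h at room temperature (pH 7.2 imidazole buffer) was detected by coupled luciferase luminescence. Values were normalized to uninhibited and no-enzyme wells.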
Numbers stand for hits; . = inactive; ? = inconclusive; / = no result given; + = active, no number; [ ] = dose if it differs, or a comment. Only some compounds are listed: those with a hit (about 14% of all), similar ones and a draw of the others. Unless noted, calls come from the whole dose curve; as a rule, active = well fitted curve in the direction sought with a large enough effect; inconclusive = small, poorly fitted or top-dose-only effect, or another doubt; inactive = no such curve, though single readings can be large; an effect the other way counts as inactive or inconclusive.

SMILES	CHX counter	Shiga toxin inh	Giardia FBPA inh	NS1 function inh	LmPK inhibitor
C[C@H]1Cc2c(-c3ccccc3)nc3c(c2CO1)CN(S(=O)(=O)c1ccc2c(c1)OCCN2C)CC3	/	/	.[12.9 µM]	/	.[11.5 µM]
O=C1c2ccccc2S(=O)(=O)N1CC(O)COc1ccc(Cl)cc1 (stereo unspecified)	.	.	.	.	.
CC(C)(C)S(=O)(=O)c1cnc(-c2ccc(Cl)cc2)nc1N	22	47	.	.	.
COc1cc(O)c(C(=O)/C=C/c2ccccc2)c(O)c1	/	/	.[12.9 µM]	/	/
O=C(COc1ccc(Br)cc1)NCCN1CCCC1	.	/	.	.	.
S=C(Nc1ccccc1)N1CCCCC1	.	.	.	.	.
Cc1cccc(N2CCN(C(=O)NC3CCCCC3)CC2C)c1 (stereo unspecified)	.	.	.	.	.
O=C(Nc1ccccc1)[C@@]12C[C@@H]1/C(=N/O)c1ccccc1O2	/	/	.	/	/
C[As+](C)(c1ccc(Br)c([N+](=O)[O-])c1)c1ccc(Br)c([N+](=O)[O-])c1.O=[N+]([O-])O	/	/	/	.	/
CC1(C(=O)NC(=S)N(Cc2ccccc2)c2ccccn2)CC1(Cl)Cl (stereo unspecified)	22	.	.	.	.
CCOC(=O)c1ccc(-c2ccc(C3Nc4ccccc4C(=O)N3O)o2)cc1 (stereo unspecified)	33	145	?	.	.
COC(=O)CCS(=O)(=O)c1nc(-c2ccccc2)cc(C(F)(F)F)n1	.	.	.	.	.
N#CCCn1c(=O)c(-c2ccc(Cl)cc2)nc2cnc(OCc3ccccc3)nc21	/	/	.	/	/
O=C(Nc1ccc2c(c1)OCCO2)c1ccc2nccnc2c1	33.4	.	.	.	?
CCCS(=O)(=O)c1nc(S(=O)(=O)c2ccc(Cl)cc2)c(N2CCC(O)CC2)s1	.	.	.	.	.
CCCOC(=O)c1c(N)sc(C(=O)OCC)c1C	37	+	.	.	.
Cc1ccc(S(=O)(=O)OC2CCN(C)CC2)cc1	/	/	/	.	/
CCCCn1c(C)cc2c(c1=O)[C@H]1O[C@](CCCCN3C(=O)c4ccccc4C3=O)(Cc3ccccc31)O2	.	.	.[12.9 µM]	.	.[11.5 µM]
CC(C)C[C@@H](CC(=O)N[C@@H](CCC(=O)O)CC(=O)O)NC(=O)[C@@H]1CCCC[C@H]1NC(=O)C[C@@H](NC(=O)C[C@H](Cc1ccccc1)NC(=O)[C@@H]1CCCC[C@H]1N)C(C)C	/	/	.	/	/
O=C(NC(C(=O)c1ccccc1)N1CCOCC1)c1cccs1 (stereo unspecified)	22.2	33.0	.	.	.
Cn1c(SCc2cccc(Br)c2)nnc1-c1ccccn1	22.4	49.9	.	.	.
CCn1c(=S)sc2c(=O)n(CC(=O)Nc3cc(OC)ccc3OC)c(C)nc21	.	.	.	.	.
Oc1ccc(N=C/C=C/c2cccc(Br)c2)cc1-c1nc2ccccc2s1	32	.	?	.	.
O=C(N/N=C/c1ccncc1)c1cccs1	52	91	.	.	.
CCc1ccc(/C=C\C(=O)N2CCc3ccccc3C2)cc1	13	43	.	.	.
SMILES	CHX counter	Shiga toxin inh	Giardia FBPA inh	NS1 function inh	LmPK inhibitor
O=C(c1ccc2ccccc2c1)N1CCN(Cc2ccccc2)CC1	27.8	82.5	.	.	.
Nc1ncnc2c1nc(Sc1ccc(Cl)cc1)n2[C@H]1O[C@@H]2COP(=O)(O)O[C@H]2[C@@H]1O	/	/	.	.	/
Cc1ccccc1C(=O)Nc1cccc(-c2cn3ccccc3n2)c1	21	.	.	.	.
CCc1n[n+](CC(=O)c2ccccc2)c(N)s1	22	.	.	/	.
COc1ccc2c(=O)c3c(=O)n(Cc4ccco4)c(-c4ccc(C)cc4)nc3oc2c1	.	.	.	.	.
Cc1ccsc1/C=C1/SC(N2CCOCC2)=NC1=O	.	.	.	.	?
COc1ccc(-c2noc(-c3cc(Cl)ccc3Cl)n2)cc1OC	.	.	.	.	.
COc1ccc(C2=NN(c3nc(-c4ccc(CNC(C)=O)cc4)cs3)C(c3ccco3)C2)cc1 (stereo unspecified)	.	.	.	.	.
O=C(/C=C/c1ccco1)Nc1ccccc1N1CCCCC1	24	92	.	/	.
CC(=O)Nc1cc(-c2ccc(F)cc2)[nH]n1	24.0	.	.	/	.
O=C(NCCC1=CCCCC1)NC12CC3CC(CC(C3)C1)C2	44	70	.	.	.
COCCNC(=O)c1ccc(CSc2nc3ccccc3s2)cc1	43	73	.	.	.
Cc1cc(NC(=O)Nc2ccc(F)cc2)no1	25.9	69.1	/	.	.
CN(C)/C=C/C(=O)c1cccc([N+](=O)[O-])c1	.	.	.	.	.
O=C1N=c2ccccc2=C1c1sc(=O)[nH]c1O	.	.	.	.	10µM
Nc1c(Cl)c(Cl)nc(C(=O)N/N=C/c2ccco2)c1Cl	.	.	.	.	.
Cn1c2ccccc2c2nnc(SCCN3CCOCC3)nc21	16	.	.	.	.
O=C(NCc1cccnc1)C(=O)Nc1ccc2c(c1)OCO2	18.1	.	.	/	.

Assay outcomes as filed in PubChem.
